Hits are enriched below; roughly 0.69% of the tested compounds scored in any of these assays.
PfHsp90 set2 = growth inhibition of yeast expressing Plasmodium Hsp90. S. cerevisiae expressing PfHsp90, BacTiter-Glo ATP, 48 h; yeast lacking PDR1 and PDR3 efflux regulators. inhibition, % at 9.4 µM. 0.32% of 310,000 active. AID 504621;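 active = every replicate shows inhibition above about 80%, whatever the replicate mean, limit read from the data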;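 note: 0% = DMSO neutral controls and 100% = 20 µM radicicol positive controls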
Tat transport = inhibitors of E. coli Tat protein transport; E. coli MC4100 TorA-mCherry Tat export, fluorescence; inhibition, % at 10 µM; 0.036% of 340,000 active; AID 488895;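 active = mean replicate inhibition at least 50% and at least half of replicates individually reaching 50%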;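 note: exported cargo escapes ClpAP degradation while cytoplasmic cargo is degraded and loses fluorescence; 0% = median of neutral control wells and 100% = median of NaSCN control wells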
E coli growth-1 = counter-screen for AddAB inhibitors: E. coli growth inhibition; 0.27% of 330,000 active; E. coli V3065 growth, OD600 absorbance, 18 h; inhibition, % at 11.9 µM;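 active = inhibition above the campaign's mean inhibition across all tested compounds plus 3 SD, cut at about 9.9% in these data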;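 note: uninfected addAB+ strain grown without phage in ampicillin broth; 0% = DMSO wells and 100% = ciprofloxacin 0.95 µg/ml wells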
AddAB inh = less growth of phage-infected E. coli with AddAB; E. coli expressing H. pylori AddAB, absorbance growth; inhibition, % at 11.9 µM; 0.29% of 330,000 active; AID 435030; in the data active = inhibition above about 12%;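 note: 0% = vehicle wells of infected cells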
E coli growth-2 = inhibitors of Escherichia coli growth. OD600, 23 h; hits give low values. OD600 absorbance (test concentration not listed). 0.21% of 330,000 active;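 active = OD600 absorbance below the run mean of sample wells minus 3.6 SD, in any replicate, cut at about 0.56 in these data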
phage Ecoli inh = E. coli growth loss with phage present | 0.26% of 360,000 active | growth absorbance | inhibition, % at 11.9 µM; in the data active = inhibition above about 11%
The depositor's hits bear a star; . = no result shown.

SMILES	PfHsp90 set2	Tat transport	E coli growth-1	AddAB inh	E coli growth-2	phage Ecoli inh
CC(C)(C)OC(=O)NCCCCC(NC(=O)c1nc[nH]c1C(=O)NCC(=O)OCc1ccccc1)C(=O)OC(C)(C)C (configuration not stated)	.	.	.	.	0.71	.
Oc1c(CN2CCc3ccccc3C2)cc(Cl)c2cccnc12	102*	0	0	11	0.43*	.
O=C(CCN1CCOCC1)NNC(=S)NC(=O)c1ccccc1	-8	-15	0	4	0.53*	-4
CCC(=O)NC(=S)NNC(=O)c1ccc(OC)cc1	.	12	1	-1	0.46*	-6
Nc1nc(Cl)nc2c1ncn2[C@@H]1O[C@H](CO)[C@@H](O)[C@H]1O	23	5	0	-2	.	5
O=C(Cc1ccc([N+](=O)[O-])cc1)NCc1cccnc1	-5	-18	-4	4	0.61	0
Cc1cn(C2CC(N=[N+]=[N-])C(CO)O2)c(=O)[nH]c1=O (configuration not stated)	.	.	.	.	0.062*	.
CCCCCn1nc(C)c(C=NNC(=O)c2cc(C)oc2C)c1C	.	.	.	.	0.69	.
CCOC(=O)N1CCN(C(=O)c2cc3c(s2)-c2ccccc2OC3)CC1	7	3	2	0	0.7	4
NC(COc1ccc(Cl)cc1Cl)=NO	.	.	.	.	0.62	.
CC(Oc1ccc(Cl)cc1)C(=O)NNC(=S)NC(=O)c1ccco1 (configuration not stated)	103*	-3	-2	1	0.68	1
CC(CC(=O)NC1CCCC1)=NNC(=O)Cc1cccs1	.	.	.	.	0.76	.
CC(=NNc1nc(N2CCCCCC2)nc(N2CCCCCC2)n1)c1ccccc1	.	.	.	.	0.73	.
COc1cccc(Oc2cn[nH]c2-c2ccc(OCC(=O)NN)cc2O)c1	-3	-14	4	2	0.68	0
Cc1ccc(CSc2nnc(SCC(=O)NN=Cc3ccc(C(=O)O)cc3)s2)cc1	.	.	.	.	0.68	.
CCOc1ccc(C(NC(=O)c2ccco2)c2ccc(OC)c(OC)c2)cc1 (configuration not stated)	-4	3	0	5	0.66	1
O=C(O)c1ccccc1C=Nn1c(C2CCCCC2)n[nH]c1=S	.	.	.	.	0.68	.
CC(C)(C)c1cc(C(c2cccnc2)N2CCN(CCO)CC2)cc(C(C)(C)C)c1O (configuration not stated)	105*	6	1	0	0.67	2
CC(=O)NCc1ccc(C(=O)CCl)s1	-3	-26	-3	3	0.49*	4
Cn1ncc(C#N)c1N=CN1CCCC1	.	.	.	.	0.68	.
CCn1cc(C(=O)N2CCN(c3cccc(C)c3C)CC2)c(=O)c2ccc(C)nc21	8	11	-1	0	0.42*	-1
COc1cccc(OCC(=O)Nc2ccncc2)c1	8	4	1	2	0.71	4
COC(=O)c1ccc(NC(=O)Nc2ccc(F)cc2)cc1	16	-5	3	4	0.51*	4
CN(C)/C=C/C(=O)c1ccc(Oc2ccccc2)cc1	101*	-5	0	-1	0.67	2
O=C(NCCC1=CCCCC1)C1CCN(S(=O)(=O)c2ccccc2)CC1	-18	-2	-3	-2	0.69	4
SMILES	PfHsp90 set2	Tat transport	E coli growth-1	AddAB inh	E coli growth-2	phage Ecoli inh
O=C(Nc1cccnc1)c1ccco1	-23	-8	0	1	0.65	0
COc1ccc(CNc2ccc3c(c2)nc(C)n3C)cc1OC	6	-2	13*	-2	0.65	0
CC=CC(=O)OCC(=O)Nc1nc2ccc(C)cc2s1	.	.	.	.	0.72	.
Cc1cc(Br)c2c(c1)/C(=C/C(=O)c1cccs1)C(=O)N2	88*	-9	-1	3	0.64	4
N#CSCC(=O)c1cccc2ccccc12	97*	-19	-1	-2	0.69	2
Cc1ccc(S(=O)(=O)NN=Cc2ccc(C(=O)O)cc2)cc1	.	.	.	.	0.71	.
O=C(CN1CCN(Cc2ccccc2Cl)CC1)NN=Cc1ccco1	.	.	.	.	0.64	.
CCn1c(CNc2ccc(Cl)cc2)nnc1SCc1ccc(Cl)cc1	127*	13	-1	1	0.66	3
Cc1ccc2c(c1)N(C)/C(=C/c1cccc[n+]1C)S2	-15	0	-2	2	0.53*	0
Cn1nc(-c2ccc(Cl)cc2)nc2c(=O)n(C)c(=O)nc1-2	.	-12	8	8	0.48*	.
COc1ccc(NC(=O)/C(Cl)=C(/Cl)S(=O)Cc2ccccc2)cn1 (configuration not stated)	119*	-5	-1	-4	0.66	-4
CC(=O)NC(c1ccc(C)cc1)c1cc([N+](=O)[O-])c2cccnc2c1O (configuration not stated)	-17	-9	1	1	0.68	1
O=C(NCC1CCCO1)c1cccc2c1C(=O)c1ccc(N3CCOCC3)cc1S2(=O)=O (configuration not stated)	.	.	.	.	0.72	.
O=[N+]([O-])/C=C/c1cn(Cc2ccccc2)c2ccccc12	93*	4	2	2	0.72	3
COc1ccc(-c2cc(C(=O)N3CCN(c4ccccc4F)CC3)c3ccccc3n2)c(OC)c1	104*	9	0	1	0.71	0
C=CCc1cccc(C=NNC(=O)CNc2ccccc2)c1O	.	.	.	.	0.78	.
CCCCCCCNC(=O)C1(CC2CC(c3cccc(Br)c3)=NO2)CCNCC1 (configuration not stated)	-14	17	2	0	0.048*	4
CN(C)/C=C/C(=O)/C=C/c1cn(-c2ncc(C(F)(F)F)cc2Cl)c2ccccc12	121*	-18	-1	-1	0.77	4
COc1ccc(OCC(=O)NN=Cc2ccc(OC)c(OC)c2C(=O)O)cc1	.	.	.	.	0.61	.
CCN1C/C(=C/c2cccc([N+](=O)[O-])c2)C(=O)/C(=C/c2cccc([N+](=O)[O-])c2)C1	102*	-3	-3	4	0.66	-1
CC1=NN(C(N)=S)C(=O)C1N=Nc1c(C)cc(C)cc1C (configuration not stated)	-32	-5	8	1	0.7	2
CCCCn1c(CNC(=O)CC)nc2ccccc21	1	-9	-2	1	0.72	2
O=C1NC(=S)S/C1=C\c1cc2ccccc2nc1N1CCCCC1	108*	8	1	3	0.61	0
O=[N+]([O-])c1cc(Br)c(Nc2ccccc2)c([N+](=O)[O-])c1	120*	10	-1	4	0.64	2
